Over roughly 140,000 sequences, “enrichment ratio after two sorts for PhoP signalling” has its median near 0; the highest 2% begin near 11. This is one part of a sample in which the highest values are shown more often than they occur.
B1: PhoQ; a variant is named by its letters at X, in order, P23837 (parent)
chain: MKKLLRLFFPLSLRVRFLLATAAVVLVLSLAYGMVALIGYSVSFDKTTFRLLRGESNLFYTLAKWENNKLHVELPENIDKQSPTMTLIYDENGQLLWAQRDVPWLMKMIQPDWLKSNGFHEIEADVNDTSLLLSGDHSIQQQLQEVREDDDDAEMTHSVAVNVYPATSRMPKLTIVVVDTIPVELKSSYMVWSWFIYVLSANLLLVIPLLWVAAWWSLRPIEALAKEVRELEEHNRELLNPATTRELTSLVRNLNRLLKSERERYDKYRTTLTDLTHSLKTPLXXLQXXLRSLRSEKMSVSDAEPVMLEQISRISQQIGYYLHRASMRGGTLLSRELHPVAPLLDNLTSALNKVYQRKGVNISLDISPEISFVGEQNDFVEVMGNVLDNACKYCLEFVEISARQTDEHLYIVVEDDGPGIPLSKREVIFDRGQRVDTLRPGQGVGLAVAREITEQYEGKIVAGESMLGGARMEVIFGRQHSAPKDE

Variants of: B1
Experiment: enrichment ratio after two sorts for PhoP signalling (ratio (wild type AVST 3.29)); higher = more functional
Details: with PhoP (E. coli)

Variant | enrichment ratio
PCMW | ≤ 0.25
GSWF | ≤ 0.25
HSKP | ≤ 0.25
WEQY | ≤ 0.25
IRFS | ≤ 0.25
SELY | 11.4
QEVT | ≤ 0.25
MEVT | 27.6
SFLY | 0.911
SELS | 20.9
KYLS | ≤ 0.25
SPLS | ≤ 0.25
KYLY | ≤ 0.25
NEVT | ≤ 0.25
SEVT | 16.8
SLVT | 0.291
SQVT | 5.85
PENI | ≤ 0.25
PNLE | ≤ 0.25
DQCP | ≤ 0.25
HGEI | ≤ 0.25
SWKP | ≤ 0.25
WESM | ≤ 0.25
SPLD | ≤ 0.25

Variant | enrichment ratio
SEAA | 14.3
SELD | 14
SEAD | 5.48
YTLY | 1.95
KYLD | ≤ 0.25
SEET | 6.48
SPLY | ≤ 0.25
STLY | 13.1
SENT | 2.04
SEAT | 13.6
STAA | 4.26
DWIM | ≤ 0.25
NPSS | ≤ 0.25
FFHH | 0.731
TYSH | 1.78
NQDR | ≤ 0.25
LYHC | ≤ 0.25
YVNL | ≤ 0.25
RKNY | ≤ 0.25
MNMF | ≤ 0.25
FCKG | ≤ 0.25
HNCC | ≤ 0.25
HKCC | ≤ 0.25
ANCC | 0.324

Variant | enrichment ratio
HKNH | ≤ 0.25
HNNH | ≤ 0.25
TKNW | ≤ 0.25
AKCC | 15.2
TKNI | 13.3
TKNH | 11.4
MKCC | ≤ 0.25
TKCC | 13.1
HKNI | ≤ 0.25
KKAH | ≤ 0.25
LSQM | ≤ 0.25
NLVR | ≤ 0.25
SGPQ | ≤ 0.25
FWSM | ≤ 0.25
VAFK | ≤ 0.25
MYIN | ≤ 0.25
EPPF | ≤ 0.25
IMLD | ≤ 0.25
TKNM | 31.9
EQCC | ≤ 0.25
HKNM | ≤ 0.25
KKNM | ≤ 0.25
AQCC | 32.6
NQCC | ≤ 0.25

Variant | enrichment ratio
ITTI | ≤ 0.25
GTTI | 13.5
TTTI | 22.1
TTTA | 5.71
GVTI | 4.7
YTTI | ≤ 0.25
PPTP | ≤ 0.25
GQSI | ≤ 0.25
GSSI | 14.1
TGSI | 19.6
NGSI | ≤ 0.25
GSTG | ≤ 0.25
NISI | ≤ 0.25
GGSI | 12.3
RGSI | ≤ 0.25
GSSK | ≤ 0.25
MYCI | ≤ 0.25
LDCF | ≤ 0.25
DHSM | ≤ 0.25
GCII | 18.2
YTII | ≤ 0.25
GGII | 1.19
GTII | 13.8
GYII | 0.285

Variant | enrichment ratio
GNII | 8.44
TMAK | 16.1
TMIM | ≤ 0.25
TMAN | 18.9
KMNM | ≤ 0.25
TMPM | ≤ 0.25
HAAK | ≤ 0.25
TMNM | 35
DMAN | ≤ 0.25
TMAM | 26.9
KMAM | ≤ 0.25
KMAN | ≤ 0.25
NMAK | ≤ 0.25
HYTR | ≤ 0.25
LWGW | ≤ 0.25
NTYY | ≤ 0.25
YIFC | ≤ 0.25
CVCM | ≤ 0.25
TMGM | 3.21
TMTM | 17.1
TMWM | ≤ 0.25
TWYG | ≤ 0.25
FFGF | ≤ 0.25
QGGF | 18.4

Variant | enrichment ratio
QGFA | 1.27
QGFF | 13.9
QPGF | ≤ 0.25
QEGF | ≤ 0.25
FFFF | ≤ 0.25
QIHF | ≤ 0.25
QIGF | 12.5
LRWS | ≤ 0.25
ITEW | ≤ 0.25
ELKD | ≤ 0.25
HCGH | ≤ 0.25
NAPY | ≤ 0.25
CIWI | ≤ 0.25
CITA | 12.4
CICV | 0.57
CIMV | 12.9
CITI | ≤ 0.25
CIFA | ≤ 0.25
TNDF | ≤ 0.25
YDRL | ≤ 0.25
VIWT | ≤ 0.25
WDYR | ≤ 0.25
GTGM | 6.32
GDCG | ≤ 0.25

Variant | enrichment ratio
RIRE | ≤ 0.25
QTNY | 17.5
QTNL | 10.8
QEYL | 1.39
KSYL | ≤ 0.25
QTPM | ≤ 0.25
QTDH | 29.3
QTGD | ≤ 0.25
QTDS | 8.33
QTNS | 0.432
QTGM | 12
QGDH | ≤ 0.25
QSYL | 13.9
DLEK | ≤ 0.25
IPTS | ≤ 0.25
VIYV | ≤ 0.25
KMFH | ≤ 0.25
KSEQ | ≤ 0.25
TVLM | 0.847
KYWW | ≤ 0.25
KESK | ≤ 0.25
KVEK | ≤ 0.25
KTHS | 0.436
VEPK | ≤ 0.25

Variant | enrichment ratio
QTPA | ≤ 0.25
QTYL | 12.8
QGYL | 9.62
FDYL | ≤ 0.25
QTYI | 12.9
QTWL | 21.9
QTRL | ≤ 0.25
QGWL | 2.29
QTHF | 3.14
PSTY | ≤ 0.25
DPTW | ≤ 0.25
RMLN | ≤ 0.25
HIRM | ≤ 0.25
KYCT | ≤ 0.25
TECT | 5.22
SRCT | ≤ 0.25
IACT | ≤ 0.25
WLCT | ≤ 0.25
PLCT | ≤ 0.25
SECT | 24.6
SLCT | 19.2
SACT | 14
HEHS | ≤ 0.25
NPLN | ≤ 0.25

Variant | enrichment ratio
KDNG | ≤ 0.25
TGQY | 5.59
SYEM | ≤ 0.25
LFDK | ≤ 0.25
LFMM | ≤ 0.25
YGQR | ≤ 0.25
GEYI | ≤ 0.25
GELT | 11.2
GEAA | 11.4
GNTT | 2.98
GENY | ≤ 0.25
GEAS | 9.56
GEAT | 14.1
GETT | 16.2
GETA | ≤ 0.25
GEGD | ≤ 0.25
GEYT | 0.289
GEAY | 23.4
MCVP | ≤ 0.25
LYDV | ≤ 0.25
WERP | ≤ 0.25
FGLD | ≤ 0.25
WHSD | ≤ 0.25
PARG | ≤ 0.25

Variant | enrichment ratio
SKNV | ≤ 0.25
KDFC | ≤ 0.25
TTTG | 7.1
ATMG | 16.2
ITCG | ≤ 0.25
ATPI | 8.1
AICG | 8.42
ATIV | 8.37
ATCV | 15.4
ATCG | 16.1
YTTG | ≤ 0.25
ATVG | 6.86
ATMV | 9.43
ATTG | 12
HMVR | ≤ 0.25
PPPT | ≤ 0.25
HYAC | ≤ 0.25
MRCY | ≤ 0.25
ALEK | ≤ 0.25
QMAV | ≤ 0.25
HMTD | ≤ 0.25
LMTS | 0.708
YCYV | ≤ 0.25
SCYS | 0.535

Variant | enrichment ratio
QMGG | ≤ 0.25
LLQC | ≤ 0.25
ATCA | 5.9
ATCI | 12.5
ATGD | ≤ 0.25
ATYD | ≤ 0.25
ATPL | 5.31
ATMW | 26.9
ATCL | 18.6
ATCK | 3.27
ATHW | ≤ 0.25
ATMD | 27.9
ATNL | 5.25
ATPW | ≤ 0.25
WGSP | ≤ 0.25
HYYD | ≤ 0.25
WSIS | ≤ 0.25
ITGG | ≤ 0.25
MSAK | ≤ 0.25
EGWA | ≤ 0.25
DSML | ≤ 0.25
IFTF | ≤ 0.25
PWYL | ≤ 0.25
ADCW | ≤ 0.25

Variant | enrichment ratio
YTCW | ≤ 0.25
ATCW | 11.3
HMKN | ≤ 0.25
NKTY | ≤ 0.25
AQYI | ≤ 0.25
ANNY | 6.43
NQAY | ≤ 0.25
AQAY | 15.2
AIAY | 6.61
ANYI | ≤ 0.25
AHAY | 1.08
AKAY | 13.6
ANAY | 36.4
CPSL | ≤ 0.25
QEVG | ≤ 0.25
FDGF | ≤ 0.25
HSWS | ≤ 0.25
NKSN | ≤ 0.25
WFED | ≤ 0.25
WRFE | ≤ 0.25
IQAV | ≤ 0.25
NVMV | ≤ 0.25
ITCH | ≤ 0.25
SLCH | 11.6

Variant | enrichment ratio
WLCH | ≤ 0.25
TTCH | 15
SHCH | 16
GTCH | 4.08
YTCH | 0.285
KLCH | ≤ 0.25
SHMH | 3
CTCH | ≤ 0.25
STCH | 12.6
THCH | 5.09
DCLL | ≤ 0.25
YWMV | ≤ 0.25
YISQ | 0.456
YEYI | ≤ 0.25
RIQD | ≤ 0.25
APKL | ≤ 0.25
KTLD | ≤ 0.25
QTQN | ≤ 0.25

Source: a collection of fitness landscapes (doi:10.1126/science.1257360)
